Laboratory results reported in PubChem BioAssay (NCATS).
Results filed as inconclusive are left out. The list shows a part of the results. Entries that show only a call come without a potency. Calls of active or inactive are those of the source. Unless noted, calls follow the shape of the dose curve; as a rule, active = well fitted curve in the direction sought with a large enough effect; inconclusive = small, poorly fitted or top-dose-only effect, or another doubt; inactive = no such curve, though single readings can be large; an effect the other way counts as inactive or inconclusive.

Experiments:
[1] = qHTS for differential inhibitors of proliferation of Plasmodium falciparum line D10 (AID 1877);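 also: parasites grown with compound for 72 h before DNA staining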; also: potency is read from the fitted curve at half-maximal effect
[2] = qHTS for differential inhibitors of proliferation of Plasmodium falciparum line W2 (AID 1883); conditions: Potency: Plasmodium falciparum W2 proliferation inhibition;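 also: parasites grown with compound for 72 h before lysis and staining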; also: potency is read from the fitted curve at half-maximal effect
[3] = qHTS for differential inhibitors of proliferation of Plasmodium falciparum line HB3 (AID 1886); conditions: Potency: Plasmodium falciparum HB3 proliferation inhibition;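 also: parasites grown with compound for 72 h before SYBR Green readout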; also: potency is read from the fitted curve at half-maximal effect
[4] = target: Ferritin light chain (Equus caballus) (UniProt P02791); assay: qHTS Validation Assay for Identification of Novel General Anesthetics (AID 2323); also: series mostly up to about 77 µM
Sequence of Ferritin light chain (Equus caballus) (P02791 2-175 limits assumed): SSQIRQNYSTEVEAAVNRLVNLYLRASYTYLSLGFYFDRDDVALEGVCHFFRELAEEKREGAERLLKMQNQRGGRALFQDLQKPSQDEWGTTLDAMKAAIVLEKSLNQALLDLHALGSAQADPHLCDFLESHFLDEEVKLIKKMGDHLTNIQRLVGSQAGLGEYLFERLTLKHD
Method in brief: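 Apoferritin from horse spleen (10 uM) was mixed with 1-aminoanthracene at 50% saturation in PBS, then compounds were added. After 10 min at room temperature, fluorescence was read (ex 380 nm, em 535 nm) and normalized to free-probe and complex controls.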

[5] = target: ATP-dependent DNA helicase Q1 (Homo sapiens) (UniProt P46063); assay: qHTS Validation Assay for Inhibitors of RecQ-Like Dna Helicase 1 (RECQ1) (AID 2353); also: potency is read from the fitted curve at half-maximal effect
Sequence of ATP-dependent DNA helicase Q1 (Homo sapiens) (P46063 whole entry, looked up): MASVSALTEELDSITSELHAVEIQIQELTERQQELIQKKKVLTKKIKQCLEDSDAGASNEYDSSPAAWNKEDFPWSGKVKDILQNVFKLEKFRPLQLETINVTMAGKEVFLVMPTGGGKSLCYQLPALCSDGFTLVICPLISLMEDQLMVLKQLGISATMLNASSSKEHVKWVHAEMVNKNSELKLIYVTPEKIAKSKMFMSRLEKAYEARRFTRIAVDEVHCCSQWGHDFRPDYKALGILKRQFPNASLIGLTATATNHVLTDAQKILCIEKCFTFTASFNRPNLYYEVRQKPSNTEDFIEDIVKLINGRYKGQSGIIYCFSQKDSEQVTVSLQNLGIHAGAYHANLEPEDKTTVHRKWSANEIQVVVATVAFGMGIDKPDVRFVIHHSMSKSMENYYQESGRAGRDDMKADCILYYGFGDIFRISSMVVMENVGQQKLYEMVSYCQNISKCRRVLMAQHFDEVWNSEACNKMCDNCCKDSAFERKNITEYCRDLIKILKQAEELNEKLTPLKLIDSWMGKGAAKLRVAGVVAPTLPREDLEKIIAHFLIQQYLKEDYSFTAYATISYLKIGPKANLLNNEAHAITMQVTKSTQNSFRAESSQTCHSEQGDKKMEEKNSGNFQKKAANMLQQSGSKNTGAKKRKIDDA
Method in brief: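 RECQ1T1 50 nM; forked duplex (20 bp + 30-nt ss tails) 200 nM, ATP 2 mM final; pH 8.0, 2 mM MgCl2, 2.5 ug/ml poly(dI-dC); 15 min compound preincubation; discontinuous kinetic read over 2 h at RT.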

[6] = Cytometric Cell-Based qHTS for Inhibitors of the mTORC1 Signaling Pathway in MEF (Tsc2-/-, p53-/-) Cells (AID 2660);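 also: Tsc2 and p53 null MEFs carrying empty vector with compound for 24 h; percent of cells above a phospho-rpS6 to PI ratio cutoff in each well; series mostly up to about 38 µM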
Method in brief: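 Cells are plated, treated with compound for 24 hrs at 37 degree Celsius, then fixed, blocked and immunostained for phospho-rpS6 Ser235/236. Propidium iodide counterstain follows. Per-well % positive cells is derived from the PI-normalized phospho-S6 signal.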

[7] = High Content Imaging Cell-Based qHTS for Inhibitors of the mTORC1 Signaling Pathway in MEF (Tsc2-/-, p53-/-) Cells (AID 2666);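 also: percent of cells scored positive for phospho-rpS6 Ser235/236 immunostaining by imaging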
Method in brief: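 MEF Tsc2-/- p53-/- (empty vector), DMEM/10% FBS; cpd 24 h 37 °C; PFA fix, Alexa-488 p-rpS6 S235/236 Ab, Hoechst; imaged; rapamycin-defined inhibition; % positive cells/well.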

[8] = target: DNA polymerase III PolC-type (Bacillus subtilis (strain 168)) (UniProt P13267); assay: qHTS Validation Assay for the Inhibitors of DNA Replication in Gram-Positive Bacteria (AID 485295); also: potency is read from the fitted curve at half-maximal effect
Sequence of DNA polymerase III PolC-type (Bacillus subtilis (strain 168)) (P13267 whole entry, looked up): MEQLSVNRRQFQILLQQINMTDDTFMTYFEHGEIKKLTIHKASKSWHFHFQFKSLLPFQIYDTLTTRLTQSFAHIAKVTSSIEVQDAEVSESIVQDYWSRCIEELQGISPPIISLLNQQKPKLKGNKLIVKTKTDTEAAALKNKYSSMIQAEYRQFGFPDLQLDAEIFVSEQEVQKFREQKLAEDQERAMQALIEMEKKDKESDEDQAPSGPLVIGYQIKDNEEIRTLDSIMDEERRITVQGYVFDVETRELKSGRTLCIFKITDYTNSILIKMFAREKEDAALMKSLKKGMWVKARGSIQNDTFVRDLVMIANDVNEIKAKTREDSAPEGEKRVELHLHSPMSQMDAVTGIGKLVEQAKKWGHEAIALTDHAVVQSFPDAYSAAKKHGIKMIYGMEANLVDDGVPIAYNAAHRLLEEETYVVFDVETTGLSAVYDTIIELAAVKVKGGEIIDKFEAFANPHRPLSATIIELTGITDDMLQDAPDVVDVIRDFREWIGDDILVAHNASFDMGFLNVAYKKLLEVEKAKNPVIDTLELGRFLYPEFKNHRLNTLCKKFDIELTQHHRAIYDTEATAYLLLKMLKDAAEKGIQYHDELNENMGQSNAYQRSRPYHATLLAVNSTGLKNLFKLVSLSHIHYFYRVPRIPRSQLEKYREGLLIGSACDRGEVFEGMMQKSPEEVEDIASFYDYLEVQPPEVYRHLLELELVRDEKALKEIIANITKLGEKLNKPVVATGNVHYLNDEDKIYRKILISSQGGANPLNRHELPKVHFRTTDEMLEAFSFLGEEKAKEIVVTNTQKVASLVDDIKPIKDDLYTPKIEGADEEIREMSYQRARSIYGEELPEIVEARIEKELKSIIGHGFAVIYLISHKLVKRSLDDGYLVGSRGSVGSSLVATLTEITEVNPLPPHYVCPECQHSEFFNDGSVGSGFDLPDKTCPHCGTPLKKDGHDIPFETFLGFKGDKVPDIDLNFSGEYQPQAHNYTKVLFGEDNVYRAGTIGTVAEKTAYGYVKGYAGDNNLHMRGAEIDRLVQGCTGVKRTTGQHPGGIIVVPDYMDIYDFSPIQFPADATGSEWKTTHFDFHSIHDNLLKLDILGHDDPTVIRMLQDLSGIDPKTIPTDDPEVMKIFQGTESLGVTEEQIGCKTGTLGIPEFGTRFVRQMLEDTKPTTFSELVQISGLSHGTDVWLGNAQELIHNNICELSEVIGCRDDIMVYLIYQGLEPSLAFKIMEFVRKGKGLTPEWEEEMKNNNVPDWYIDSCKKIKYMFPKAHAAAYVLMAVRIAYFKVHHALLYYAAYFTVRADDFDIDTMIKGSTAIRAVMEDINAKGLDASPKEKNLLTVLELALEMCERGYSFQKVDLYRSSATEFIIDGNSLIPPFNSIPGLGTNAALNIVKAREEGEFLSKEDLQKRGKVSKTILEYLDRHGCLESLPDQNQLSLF
Method in brief: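 Primed replication of single-stranded M13Gori by a four-protein B. subtilis holoenzyme is measured at room temperature. Double-stranded product is quantified by PicoGreen fluorescence after an EDTA stop; inhibition is scaled between DMSO and EDTA controls.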

[9] = target: Tumor susceptibility gene 101 protein (Homo sapiens) (UniProt Q99816); assay: qHTS Validation Assay for Iinhibitors of HIV-1 Budding by Blocking the Interaction of PTAP/TSG101 (AID 485342; calls by dose curve)
Sequence of Tumor susceptibility gene 101 protein (Homo sapiens) (Q99816 whole entry, looked up, the tested form may be a part): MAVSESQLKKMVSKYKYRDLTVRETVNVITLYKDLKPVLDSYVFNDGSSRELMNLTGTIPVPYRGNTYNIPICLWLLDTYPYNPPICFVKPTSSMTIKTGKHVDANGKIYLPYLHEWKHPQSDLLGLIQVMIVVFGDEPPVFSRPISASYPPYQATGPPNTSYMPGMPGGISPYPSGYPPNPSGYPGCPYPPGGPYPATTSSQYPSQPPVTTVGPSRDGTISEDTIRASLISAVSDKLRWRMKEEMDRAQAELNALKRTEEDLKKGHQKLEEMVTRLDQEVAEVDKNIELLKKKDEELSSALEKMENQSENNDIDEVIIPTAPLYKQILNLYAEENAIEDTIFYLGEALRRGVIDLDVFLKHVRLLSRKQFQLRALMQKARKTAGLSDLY
Method in brief: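 Fluorescence anisotropy measured PTAP-Tsg101 interaction. Final concentrations were 10 uM protein domain and 50 nM labeled peptide, equilibrated 20 min at room temperature.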

[10] = qHTS Assay for Modulators of Human Peripheral Myelin Protein 22 (PMP22) Expression/Activity (AID 1967; active = well fitted curve in the direction sought with a large enough effect in the signal ratio; the % refers to the signal ratio)
Method in brief: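 Quantitative HTS in a mouse Schwann cell line expressing dual click beetle luciferases: Pmp22 promoter (green) and control EF-alpha promoter (red). After 24h treatment, corrected green/red signal ratio gave %Activity relative to untreated cells.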

[11] = target: RecQ-like DNA helicase BLM (Homo sapiens) (UniProt P54132); assay: qHTS Validation Assay for Inhibitors of Bloom's syndrome helicase (BLM) (AID 2364); also: potency is read from the fitted curve at half-maximal effect
Sequence of RecQ-like DNA helicase BLM (Homo sapiens) (P54132 whole entry, looked up): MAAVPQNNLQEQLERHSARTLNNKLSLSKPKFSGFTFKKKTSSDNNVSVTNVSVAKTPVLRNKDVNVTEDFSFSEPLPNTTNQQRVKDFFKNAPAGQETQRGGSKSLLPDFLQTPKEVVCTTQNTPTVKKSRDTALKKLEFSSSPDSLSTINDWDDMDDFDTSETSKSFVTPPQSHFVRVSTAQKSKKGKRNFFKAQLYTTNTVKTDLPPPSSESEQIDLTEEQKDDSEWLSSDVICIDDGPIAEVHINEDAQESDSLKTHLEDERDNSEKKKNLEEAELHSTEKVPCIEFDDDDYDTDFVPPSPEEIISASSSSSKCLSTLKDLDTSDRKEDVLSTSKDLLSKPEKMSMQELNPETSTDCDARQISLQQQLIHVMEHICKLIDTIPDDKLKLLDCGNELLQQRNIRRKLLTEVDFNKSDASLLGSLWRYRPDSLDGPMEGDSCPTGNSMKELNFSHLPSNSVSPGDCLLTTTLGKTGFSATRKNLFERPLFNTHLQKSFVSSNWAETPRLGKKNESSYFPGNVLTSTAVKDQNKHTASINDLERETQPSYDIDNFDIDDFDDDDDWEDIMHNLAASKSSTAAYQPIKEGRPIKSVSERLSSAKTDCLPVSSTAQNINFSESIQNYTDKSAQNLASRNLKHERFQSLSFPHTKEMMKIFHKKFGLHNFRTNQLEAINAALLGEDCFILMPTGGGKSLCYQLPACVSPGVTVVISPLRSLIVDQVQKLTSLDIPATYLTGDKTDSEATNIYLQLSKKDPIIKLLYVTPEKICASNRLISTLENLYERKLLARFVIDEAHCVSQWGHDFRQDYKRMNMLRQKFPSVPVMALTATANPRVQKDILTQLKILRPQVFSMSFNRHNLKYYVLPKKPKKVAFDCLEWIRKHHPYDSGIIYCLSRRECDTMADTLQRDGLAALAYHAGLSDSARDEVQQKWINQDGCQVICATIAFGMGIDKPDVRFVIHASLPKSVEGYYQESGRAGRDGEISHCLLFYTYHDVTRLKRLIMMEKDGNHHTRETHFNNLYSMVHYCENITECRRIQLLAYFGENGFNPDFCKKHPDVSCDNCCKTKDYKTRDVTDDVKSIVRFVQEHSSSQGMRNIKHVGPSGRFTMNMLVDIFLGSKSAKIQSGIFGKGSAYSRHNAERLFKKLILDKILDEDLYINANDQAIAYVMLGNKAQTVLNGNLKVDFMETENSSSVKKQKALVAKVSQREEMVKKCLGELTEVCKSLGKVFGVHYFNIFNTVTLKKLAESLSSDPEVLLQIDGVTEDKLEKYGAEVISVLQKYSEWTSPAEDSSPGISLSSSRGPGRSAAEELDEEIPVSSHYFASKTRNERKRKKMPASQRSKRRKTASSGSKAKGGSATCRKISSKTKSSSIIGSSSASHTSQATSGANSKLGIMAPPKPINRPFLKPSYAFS
Method in brief: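 50 nM BLM preincubated 15 min at room temperature with compound in pH 8.0 Tris buffer containing 2.5 ug/ml poly(dI-dC); started with 200 nM TAMRA/BHQ-2 forked duplex and 2 mM ATP (final). Unwinding read as TAMRA fluorescence increase, two reads 2 h apart.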

[12] = High Content Imaging Cell-Based qHTS for Inhibitors of the mTORC1 Signaling Pathway in MEF Cells (AID 2667);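 also: Tsc2-/- p53-/- MEFs stably re-expressing wild-type Tsc2 exposed 24 h; series mostly up to about 38 µM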
Method in brief: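 Read-out is the share of phospho-rpS6-positive cells per well, from Hoechst-normalized Alexa-488 Ser235/236 staining imaged on IN Cell. Cells: WT Tsc2-expressing Tsc2-/-, p53-/- MEFs exposed to compound for 24 hrs.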

[13] = Validation screen for small molecules that induce DNA re-replication in MCF 10A normal breast cells (AID 463097); also: nearly all actives have a fitted effect of over 60% in size; also: potency is read from the fitted curve at half-maximal effect
Method in brief: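 DNA re-replication was detected as a rise in nuclei with elevated Hoechst fluorescence after a 48 hr compound exposure of MCF 10A cells at 37 C.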

[14] = target: Ubiquitin carboxyl-terminal hydrolase 2 (Homo sapiens) (UniProt O75604); assay: qHTS Validation Assay for Inhibitors of Ubiquitin-specific Protease USP2a Using CHOP2 as the Reporter (AID 463106)
Sequence of Ubiquitin carboxyl-terminal hydrolase 2 (Homo sapiens) (O75604 whole entry, looked up): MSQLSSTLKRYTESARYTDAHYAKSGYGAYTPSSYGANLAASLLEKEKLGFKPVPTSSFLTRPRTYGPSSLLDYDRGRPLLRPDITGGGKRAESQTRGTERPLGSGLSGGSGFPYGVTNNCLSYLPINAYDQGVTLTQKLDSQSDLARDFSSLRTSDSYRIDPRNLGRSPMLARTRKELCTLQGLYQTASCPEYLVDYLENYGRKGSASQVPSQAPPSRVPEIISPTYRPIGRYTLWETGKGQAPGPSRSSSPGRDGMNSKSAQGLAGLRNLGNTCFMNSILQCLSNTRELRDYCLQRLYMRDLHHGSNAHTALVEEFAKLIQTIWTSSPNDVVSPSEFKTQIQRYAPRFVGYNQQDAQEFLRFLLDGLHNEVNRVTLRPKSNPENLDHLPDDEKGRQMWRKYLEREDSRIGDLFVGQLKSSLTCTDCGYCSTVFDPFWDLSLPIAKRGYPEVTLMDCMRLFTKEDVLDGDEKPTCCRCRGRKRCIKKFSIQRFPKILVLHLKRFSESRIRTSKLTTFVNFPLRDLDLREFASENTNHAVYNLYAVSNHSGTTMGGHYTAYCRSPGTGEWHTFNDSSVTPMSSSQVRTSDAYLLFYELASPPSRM
Method in brief: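 Fluorescence read-out at Ex 485nm/Em 531nm after 60min RT, following addition of 25nM Ub-CHOP2 plus 25nM reporter substrate to USP2 core (10nM) pretreated 30min with compound. Data normalized to NEM full inhibition; concentration-response curves fitted.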

[15] = qHTS Validation Assay to Find Inhibitors of Chronic Active B-Cell Receptor Signaling (AID 485345; active = well fitted curve in the direction sought with a large enough effect in the main read-out, with a control signal flat, not every such curve was filed as active)
Method in brief: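 TMD8 ABC-DLBCL cells stably carrying doxycycline-inducible IkappaBalpha–green luciferase fusion plus unfused red luciferase; compounds 46 uM to 3 nM, 4 h at 37C with doxycycline. Corrected green/red luminescence ratio normalized to 10 uM MG-132 and basal cell wells; curves fitted.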

[16] = Cytometry Cell-Based qHTS for Inhibitors of the mTORC1 Signaling Pathway in MEF cells (AID 2668);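 also: Tsc2-/- p53-/- mouse embryonic fibroblasts stably re-expressing wild-type Tsc2; percent cells positive for phospho-rpS6 Ser235/236 relative to propidium iodide stain; series mostly up to about 38 µM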
Method in brief: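 Pathway inhibition in WT Tsc2-rescued Tsc2-/-, p53-/- MEFs is measured as the Alexa-488 phospho-rpS6 to propidium iodide intensity ratio after 24 hrs of compound at 37 degree Celsius. PI-stained cell number gives viability.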

[17] = target: Endonuclease 4 (Escherichia coli (strain K12)) (UniProt P0A6C1); assay: Counterscreen for APE1 Inhibitors: qHTS Assay for Inhibitors of Endonuclease IV (AID 2565)
Method in brief: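 Read-out: fluorescence rise (ex 525/em 598 nm) from incision of a TAMRA/BHQ-2 double-stranded THF abasic-site substrate (50 nM), measured kinetically; third-minus-first read difference gave reaction progress. Enzyme 2 nM.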

[18] = target: DNA repair nuclease/redox regulator APEX1 (Homo sapiens) (UniProt P27695); assay: Confirmation qHTS Assay for Inhibitors of the Human Apurinic/apyrimidinic Endonuclease 1 (APE1) (AID 2572);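 also: fluorescence gain from purified APE1 cutting a TAMRA/BHQ-2 THF abasic duplex; nearly all actives have a fitted effect of over 30% in size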
Sequence of DNA repair nuclease/redox regulator APEX1 (Homo sapiens) (P27695 whole entry, looked up): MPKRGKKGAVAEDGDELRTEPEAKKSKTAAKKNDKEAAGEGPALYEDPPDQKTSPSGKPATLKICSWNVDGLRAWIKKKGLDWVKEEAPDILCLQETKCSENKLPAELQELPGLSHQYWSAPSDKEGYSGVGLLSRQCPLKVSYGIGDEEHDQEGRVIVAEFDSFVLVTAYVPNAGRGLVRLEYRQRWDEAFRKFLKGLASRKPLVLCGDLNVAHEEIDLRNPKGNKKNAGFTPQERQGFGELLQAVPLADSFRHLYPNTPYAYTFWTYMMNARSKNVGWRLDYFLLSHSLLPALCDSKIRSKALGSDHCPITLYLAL
Method in brief: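 APE1 preincubated 15 min RT with compound; 50 nM TAMRA/BHQ-2 THF-abasic duplex added; kinetic fluorescence, 3 reads at 60 s intervals, Ex 525/Em 598; progress = read 3 minus read 1.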

[19] = qHTS for differential inhibitors of proliferation of Plasmodium falciparum line Dd2 (AID 1882); conditions: Potency: Plasmodium falciparum Dd2 proliferation inhibition;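 also: series mostly up to about 29 µM; compound exposure of 72 h on infected erythrocytes; nearly all actives have a fitted effect of over 65% in size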
Method in brief: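 RBC culture, 0.3% parasitemia / 2.5% Hct final; cpd added by pin tool in DMSO; 72 h, 37 C, 5% CO2; lysis buffer + SYBR Green I, o/n RT dark; FI 485/535; norm. to artemisinin 0.29 uM and DMSO.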

Compound | Potency [1] | Potency [2] | Potency [3] | Potency [4] | Potency [5] | outcome [6] | Potency [7] | Potency [8] | outcome [9] | outcome [10] | Potency [11] | Potency [12] | Potency [13] | Potency [14] | outcome [15] | Potency [16] | outcome [17] | outcome [18] | Potency [19]
CCCCOC(=O)NS(=O)(=O)c1sc(CC(C)C)cc1-c1ccc(Cn2c(CC)nc3c(C)cc(C)nc32)cc1 | 11.2 µM (active) | 7.94 µM (active) | 12.6 µM (active) | inactive | inactive | inactive | inactive | inactive | inactive |  |  |  |  |  |  |  |  |  | 
N[C@@H](CS(=O)O)C(=O)O | inactive | inactive | inactive | inactive | inactive | inactive | inactive | inactive | inactive | inactive | inactive | inactive | inactive | inactive | inactive |  |  |  | 
NCCS(=O)O | inactive | inactive | inactive | inactive | inactive | inactive | inactive |  | inactive | inactive |  | inactive | inactive | inactive |  |  |  |  | 
COc1ccc2c(c1)c(CC(=O)O)c(C)n2Cc1ccc(Cl)cc1 | 14.1 µM (active) | 8.91 µM (active) | 14.1 µM (active) | inactive | inactive | inactive | inactive |  | inactive |  | inactive | inactive | inactive | inactive | inactive | inactive |  |  | 
CCN(CC)CCOC(=O)c1cc(Cl)c(N)cc1OC | inactive | inactive | inactive | inactive | inactive | inactive | inactive | inactive | inactive | inactive | inactive | inactive | inactive | inactive | inactive |  |  |  | 
CN(C)C(=O)/N=N/C(=O)N(C)C | inactive | inactive | inactive | inactive | inactive | inactive | inactive | inactive | inactive |  | inactive | inactive | inactive | inactive | inactive | inactive |  |  | 
CCN(c1nc(N)c(C(=O)N=C(N)N)nc1Cl)C(C)C | 11.2 µM (active) | 7.94 µM (active) | 11.2 µM (active) |  | inactive | inactive | inactive | inactive |  |  | inactive | inactive |  |  | inactive |  |  |  | 
CNc1cc(NS(=O)(=O)c2ccc(N)cc2)nc(NC)n1 | inactive | inactive | inactive | inactive | inactive | inactive | inactive | inactive |  | inactive |  | inactive | inactive | inactive | inactive | inactive |  |  | 
O=[N+]([O-])c1cccc2c(Br)[nH]nc12 | inactive | inactive | inactive | inactive | inactive | inactive | inactive | inactive | inactive | inactive |  | inactive | inactive | inactive | inactive | inactive |  |  | 
OCC1NCC(O)C(O)C1O (stereo not drawn) | inactive | inactive | inactive | inactive | inactive | inactive | inactive | inactive |  | inactive | inactive | inactive | inactive | inactive |  | inactive |  |  | 
O=C1Cc2c([nH]c3ccc(Br)cc23)-c2ccccc2N1 | 11.2 µM (active) | 10 µM (active) | 12.6 µM (active) | inactive | inactive |  |  | inactive | inactive |  |  | inactive | 6.31 µM (active) | inactive |  |  |  |  | 
C=C(C)C1CC=C(C(=O)O)CC1 (stereo not drawn) | inactive | inactive | inactive | inactive | inactive | inactive | inactive | inactive | inactive | inactive | inactive | inactive | inactive | inactive |  | inactive |  |  | 
NC1CCN(O)C1=O (stereo not drawn) | inactive | inactive | inactive | inactive | inactive | inactive | inactive | inactive | inactive | inactive | inactive | inactive | inactive | inactive |  | inactive | inactive | inactive | 
Nc1ccc(-c2nc3ccc(-c4nc5ccc(N)cc5[nH]4)cc3[nH]2)cc1 | 0.708 µM (active) | 0.251 µM (active) | 0.794 µM (active) | inactive | 8.91 µM (active) | inactive | inactive | 21.2 µM (active) | inactive |  | 22.4 µM (active) | inactive |  |  |  | inactive |  |  | 
Nn1nnc2ccccc21 | 12.6 µM (active) | 17.8 µM (active) |  | inactive | inactive | inactive | inactive |  |  | inactive | inactive | inactive | inactive | inactive | inactive | inactive |  |  | 
NC1(C(=O)O)CC1 |  | 12.6 µM (active) |  | inactive | inactive | inactive | inactive |  | inactive |  |  | inactive | inactive | inactive | inactive | inactive |  |  | inactive
C/C(=C\c1ccc(C(=O)O)cc1)c1ccc2c(c1)C(C)(C)CCC2(C)C |  |  | inactive | inactive |  | inactive | inactive |  | inactive |  |  | inactive | 11.2 µM (active) |  |  |  |  |  | inactive
CCCCCCCCCCCCCCC[C@H](O)[C@H](N)CO |  | 12.6 µM (active) |  |  | inactive | inactive | inactive | inactive | inactive | inactive |  |  |  | inactive | inactive |  |  |  | inactive
CNC(=O)c1cc2c(cn1)[nH]c1ccccc12 | inactive | 12.6 µM (active) |  |  | inactive | inactive | inactive | inactive | inactive |  | inactive | inactive | inactive | inactive | inactive | inactive |  |  | 
